Giardia FBPA inh-1 – qHTS Assay for Inhibitors of Fructose-1,6-bisphosphate Aldolase from Giardia Lamblia. purified Giardia FBPA. Potency, µM (doses to about 59.6 µM), without a hit: at the highest dose activity, negative = inhibition, actives largely listed as inhibitors. 290,000 tested, 0.71% active. AID 2451, 2010; note: potency is the fitted concentration of half-maximal effect; % is set by controls: 0 for no effect and ±100 for the full control effect; nearly all actives have a fitted effect of over 55% in size
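Giardia FBPA (40 nM reagent) was preincubated 10 min at RT with compound (up to 57.5 uM final), then substrate plus GAPDH/TPI/NAD/arsenate coupling system with diaphorase/resazurin was added; resorufin fluorescence (525/598 nm) was read after 20 min.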
LmPK inhibitor – qHTS Assay for Inhibitors of Leishmania Mexicana Pyruvate Kinase (LmPK). Q27686. 290,000 tested, 0.37% active. purified LmPK, Kinase-Glo ATP luminescence, 1 h. AID 1721, 2009. Potency, µM (top dose mostly 57.5 µM), for inactives: at the top dose activity change, negative = inhibition, most hits filed as inhibitors; note: potency is the fitted concentration of half-maximal effect; % is set by controls: 0 for no effect and ±100 for the full control effect
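0.1 nM LmPK, 0.5 mM PEP, 0.1 mM ADP; 50 mM imidazole pH 7.2, 7 mM MgCl2, 50 mM KCl; 1 h RT. Kinase-Glo luminescence readout, normalized to no-enzyme (full inhibition) and uninhibited wells.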
RE007 growth inh – qHTS Assay for Inhibitors of the HIV-1 protein Vpr | S. pombe RE007 Vpr strain, BacTiter-Glo ATP luminescence, 24 h | Potency, µM (highest dose often 92.2 µM), without a hit: at the top dose activity change, negative = less growth, usual class: inhibitors | 360,000 tested, 0.21% active | AID 651644, 2012; active = well fitted falling curve with a large enough effect; inconclusive = small, poorly fitted or top-dose-only effect; inactive = no such curve, though single readings can be large or run the other way; note: potency is the fitted concentration of half-maximal effect; % is set by controls: 0 for no effect and ±100 for the full control effect; nearly all actives have a fitted effect of over 50% in size
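Fission yeast RE007 carrying one integrated HIV-1 vpr copy, seeded at OD 0.01 in PMG+AL medium with 23 nL pinned compound. Grown 24 h at 30 degrees; viability read by BacTiter-Glo luminescence after 5 min.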
CHX counter – Cycloheximide Counterscreen for Small Molecule Inhibitors of Shiga Toxin; cell reporter, cycloheximide protein synthesis inhibition counterscreen; max response, %; 300,000 tested, 12% active; AID 2314, 2010; in the data active = max response mostly above about 13%, no sharp cut-off; inactive = mostly below about 14%; note: read at 38.3 µM for the half of the compounds with a filed dose; 0% is about no effect
Shiga inhibitor – A qHTS for Small Molecule Inhibitors of Shiga Toxin. 290,000 tested, 9.2% active. Vero cells, Shiga toxin protein synthesis inhibition reporter. inhibition, % at 38.7 µM; in the data active = inhibition mostly above about 28%, no sharp cut-off; inactive = mostly below about 43%; note: 0% is about no effect
Tb PYK inh – qHTS of Trypanosoma Brucei Inhibitors | Potency, µM (series often up to 76.8 µM), for the others: at the highest dose activity, negative = inhibition, usual class: inhibitors | pyruvate kinase (Trypanosoma brucei), Q57TT1 | TbPYK enzyme, Kinase-Glo Plus ATP luminescence, 45 min | 410,000 tested, 0.12% active; note: potency is the fitted concentration of half-maximal effect; % is set by controls: 0 for no effect and ±100 for the full control effect; nearly all actives have a fitted effect of over 50% in size
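Readout: single end-point luminescence (Kinase-Glo Plus, 10 min). Reaction conditions were TbPYK/substrate plus 130 uM ADP, 45 min at RT, pH 7.2 TEA buffer. No-enzyme wells served as controls, and data were normalized before concentration-response fitting.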
Giardia growth – qHTS Assay for Inhibitors of Fructose-1,6-bisphosphate Aldolase from Giardia Lamblia: Giardia lamblia growth inhibition; shares compounds with Giardia FBPA inh-1; Giardia lamblia trophozoite growth inhibition; Potency, µM (series often up to 57.5 µM), without a hit: at the top dose activity change, negative = inhibition, hits mostly inhibitors; 1,500 tested, 5% active;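 note: potency is the fitted concentration of half-maximal effect; trophozoites exposed to compound for 48 h at 37 °C; % is set by controls: 0 for no effect and ±100 for the full control effect; nearly all actives have a fitted effect of over 70% in size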
Mammalian tox – qHTS Assay for Inhibitors of Fructose-1,6-bisphosphate Aldolase from Giardia Lamblia: Mammalian cellular toxicity; Potency, µM (doses to about 57.5 µM), for inactives: at the highest dose viability change, negative = toxicity, most hits filed as inhibitors; mammalian cell viability counter-screen, qHTS; 1,500 tested, 4% active; shares compounds with Giardia FBPA inh-1;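 note: Chinese hamster ovary cells used as mammalian cytotoxicity surrogate; viability measured as cellular ATP by luminescence; potency is the fitted concentration of half-maximal effect; compound exposure lasted 48 h before reading; % is set by controls: 0 for no effect and ±100 for the full control effect; nearly all actives have a fitted effect of over 60% in size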
Giardia FBPA inh-2 – qHTS Assay for Inhibitors of Fructose-1,6-bisphosphate Aldolase from Giardia Lamblia: Primary screen confirmation; Potency, µM (top dose mostly 57.5 µM), for inactives: at the top dose activity change, negative = inhibition, most hits filed as inhibitors; 1,500 tested, 5% active; shares compounds with Giardia FBPA inh-1; purified Giardia aldolase enzyme activity, qHTS; note: potency is the fitted concentration of half-maximal effect; % is set by controls: 0 for no effect and ±100 for the full control effect; nearly all actives have a fitted effect of over 45% in size
Rabbit aldolase – qHTS Assay for Inhibitors of Fructose-1,6-bisphosphate Aldolase from Giardia Lamblia: Rabbit FBPA Selectivity; Potency, µM (highest dose often 57.5 µM), for inactives: at the top dose activity, negative = inhibition, hits mostly inhibitors; 1,500 tested, 4% active; Rabbit muscle FBPA enzyme inhibition, selectivity counter-screen; shares compounds with Giardia FBPA inh-1; note: potency is the fitted concentration of half-maximal effect; % is set by controls: 0 for no effect and ±100 for the full control effect; nearly all actives have a fitted effect of over 60% in size
Target sequence (P00883 whole entry, looked up): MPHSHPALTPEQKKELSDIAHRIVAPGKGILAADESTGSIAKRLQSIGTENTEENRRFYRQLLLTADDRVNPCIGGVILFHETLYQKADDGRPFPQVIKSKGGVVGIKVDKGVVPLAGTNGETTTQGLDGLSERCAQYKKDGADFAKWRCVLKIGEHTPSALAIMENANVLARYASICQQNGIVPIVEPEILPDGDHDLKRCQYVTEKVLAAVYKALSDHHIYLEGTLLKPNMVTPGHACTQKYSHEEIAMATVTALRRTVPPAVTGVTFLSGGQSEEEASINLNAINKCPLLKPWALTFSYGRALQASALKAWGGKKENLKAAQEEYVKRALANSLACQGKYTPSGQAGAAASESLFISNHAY
GAPDH counter – qHTS Assay for Inhibitors of Fructose-1,6-bisphosphate Aldolase from Giardia Lamblia: Coupling assay counterscreen confirmation | Potency, µM (top dose mostly 57.5 µM), inactives show top-dose activity change, negative = inhibition, usual class: inhibitors | AID 2795, 2010 | 1,500 tested, 6% active | shares compounds with Giardia FBPA inh-1 | GAPDH coupling enzyme counterscreen, biochemical, qHTS; note: potency is the fitted concentration of half-maximal effect; % is set by controls: 0 for no effect and ±100 for the full control effect; nearly all actives have a fitted effect of over 55% in size
Active calls of the source: *; [ ] = remark or other dose. Only a selection was taken, and hits are over-represented in it overall. Unless noted, calls come from the whole dose curve; as a rule, active = well fitted curve in the direction sought with a large enough effect; inconclusive = small, poorly fitted or top-dose-only effect, or another doubt; inactive = no such curve, though single readings can be large; an effect the other way counts as inactive or inconclusive.

`Cc1c(Cl)cccc1-n1cnc(=O)c2ccccc21` gave RE007 growth inh 4% and Tb PYK inh 2%.
`C=CCOc1ccccc1CN1CCCCCC1` gave Giardia FBPA inh-1 18µM*, LmPK inhibitor -1%, RE007 growth inh -20%, CHX counter -2, Shiga inhibitor 11, Tb PYK inh 12%, Giardia growth -10%, Mammalian tox 0%, Giardia FBPA inh-2 -2%, Rabbit aldolase 8% and GAPDH counter 3%.
`COc1cc(/C=N/NC2=NS(=O)(=O)c3ccccc32)ccc1OC(C)=O` gave Giardia FBPA inh-1 11µM*, LmPK inhibitor -9%, RE007 growth inh 11%, CHX counter -3, Shiga inhibitor -2, Tb PYK inh 6%, Giardia growth 7%, Mammalian tox 8%, Giardia FBPA inh-2 7%, Rabbit aldolase 11% and GAPDH counter 8%.
NCc1c(O)ccc2ccccc12 was read as Giardia FBPA inh-1 -10%, LmPK inhibitor 6%, CHX counter -1, Shiga inhibitor -6, Giardia growth -2%[38.3 µM], Mammalian tox -9%, Giardia FBPA inh-2 1.6µM*, Rabbit aldolase inconclusive and GAPDH counter inconclusive.
Screening O=C(NC1CCCCC1)C1CCN(C(=O)NCc2ccccc2)CC1 returned Giardia FBPA inh-1 4%, LmPK inhibitor 1%, RE007 growth inh 5%, CHX counter -2, Shiga inhibitor 9 and Tb PYK inh 6%.
`CC1CN(C(=O)N2CCC(C(=O)N3CCN(c4ccccc4)CC3)CC2)c2cc(Cl)ccc2O1` (centres undefined) gave Tb PYK inh -5%.
`COc1cc(CNn2cn[nH]c2=S)ccc1OCC(=O)NC(C)(C)C` gave Giardia FBPA inh-1 10µM*, LmPK inhibitor 1%, RE007 growth inh 12%, CHX counter -4, Shiga inhibitor -5, Tb PYK inh inconclusive, Giardia growth inconclusive, Mammalian tox -1%, Giardia FBPA inh-2 3%, Rabbit aldolase -1% and GAPDH counter 13%.

Bioassay records (PubChem)
